Screening results from PubChem.
This is a sample that favours compounds with a hit; in the whole collection about 13% have one here.
Pf growth 96h: P. falciparum growth inhibition at 96 hours; P. falciparum luciferase reporter growth, 96 h; Potency, µM (titrated, usually from 28.7 µM), for the others: at the top dose activity change, negative = inhibition, usual class: inhibitors; hit rate 6.9% among 320,000; also: potency is read from the fitted curve at half-maximal effect
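Cell-based qHTS: luciferase-tagged P. falciparum in erythrocytes (2% hematocrit, 0.05% parasitemia final) incubated with compounds for 96 hours, 37 C, 5% CO2; luciferase detection reagent then added and luminescence measured.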
Pf growth 48h: inhibits P. falciparum growth in the first generation, 48 h; P. falciparum luciferase growth in erythrocytes, 48 h; Potency, µM (highest dose often 28.7 µM), for inactives: at the highest dose activity change, negative = inhibition, hits mostly inhibitors; hit rate 5.9% among 310,000; also: potency is read from the fitted curve at half-maximal effect
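First compound was added to culture medium, then infected red cells at 0.1% parasitemia and 2% hematocrit (final). After incubation at 37 C under 5% CO2, luciferase detection reagent was dispensed and light output recorded.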
HCV inh: HCV inhibition; Huh7.5.1 HCVcc-Cre infection, luciferase reporter, 44 h; Potency, µM (series often up to 41.8 µM), inactives show top-dose activity change, negative = inhibition, most hits filed as inhibitors; hit rate 3.4% among 340,000; also: potency is read from the fitted curve at half-maximal effect
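Cells (1,000/well) were plated 4 h before compound, then infected with HCVcc-Cre virus (~0.5 moi). After 44 h further culture, infection was read as luciferase luminescence following a 15 min substrate incubation at room temperature.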
HCMV inh: human cytomegalovirus inhibition. AID 1259415. activity change, negative = inhibition, % at 57.5 µM. hit rate 4.5% among 410,000. HFF cells, HCMV-luciferase reporter, 72 h; active compounds read low; in the data active = activity change below about -60%; inconclusive = no clear call, values can overlap the other calls; inactive = above about -39%
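Inhibition of viral replication was scored as loss of reporter luminescence in HFFs infected with HCMV-luciferase (MOI 1 PFU/cell) for 72 h; compounds tested at 2 doses, normalized to buffer and Salinomycin controls.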
Active calls of the source: *; u = inconclusive; x = no result given. Unless noted, calls follow the shape of the dose curve; as a rule, active = well fitted inhibition curve with a large enough effect; inconclusive = small, poorly fitted or top-dose-only effect, or another doubt; inactive = no such curve, though single readings can be large or run the other way. % is scaled to controls: 0 for no effect and ±100 for the full control effect.

SMILES	Pf growth 96h	Pf growth 48h	HCV inh	HCMV inh
Cc1ccc(CNS(=O)(=O)c2cnc(N)nc2)cc1	x	x	x	34.7
C[C@H](NC(=O)c1nc[nH]c1C(=O)N[C@@H](CCCCNC(=O)OC(C)(C)C)C(=O)OC(C)(C)C)C(=O)OCc1ccccc1	17.4%	u	18.0%	-29.5
Clc1ccc(-c2nc3ccccn3c2CN2CCOCC2)cc1	4.0%	u	-14.3%	18.9
Cc1cc(C)n(C(=O)Cn2nc(C(F)F)cc2C)n1	1.4%	5.3%	15.6%	30.2
CN1CCN(S(=O)(=O)c2cccc(C(=O)Nc3cc(C(N)=O)cc(C(N)=O)c3)c2)CC1	-0.5%	3.6%	7.5%	-4.6
CCC1=Nc2cc(C(=O)NCCCN3CCN(C)CC3)ccc2Sc2ccccc21	22.4%	u	-12.1%	-22.6
COc1ccc(Cl)cc1NC(=O)CSc1nnc2[nH]c(=O)cc(C)n12	x	x	x	16.8
O=C(Nc1ccc(F)cc1)c1ccc2c(=O)n3c(nc2c1)CCCCC3	4.65µM*	87.0%	u	33.1
O=C(Nc1ccc(F)c(Cl)c1)c1ccc2c(=O)n3c(nc2c1)CCCCC3	49.7%	204.6%	10µM*	-90.5*
Cc1ccc(-n2ncc3c(NCc4cccnc4)ncnc32)cc1C	59.9%	118.0%	u	0.0
OCC1(CCOc2ccccc2)CCN(CCCn2cccn2)CC1	10.4µM*	40.2%	10.4%	5.6
CC(=O)c1cccc(NC(=O)Nc2cccnc2)c1	x	-6.5%	1.2%	-76.8*
CCOC(=O)c1cccc(NC(=O)NCCc2c(C)nn(C)c2C)c1	x	x	x	-4.8
CCCC(C)NC(=S)NC(=O)c1cc(S(=O)(=O)N2CCOCC2)ccc1C (configuration not stated)	u	u	u	-70.3*
COC(=O)c1ccc(C23CC4(C2)[C@H](CN(Cc2ccc(-c5ccccc5)cc2)[C@@H]4c2ccccc2)C3c2ccccc2)cc1 (some centres not stated)	u	u	14.9%	25.0
CCCCNC(=O)CSc1nc2ccsc2c(=O)n1C1CCN(C(=O)OCC)CC1	2.08µM*	u	-19.1%	-3.5
COc1cc(/C=C/C(=O)OCC(=O)NC(=O)NC23CC4CC(CC(C4)C2)C3)ccc1OCC#N	u	14.7µM*	u	-13.0
CCN1CCN(c2cc(C)c3cc(NC(=O)c4cncc(Br)c4)ccc3n2)CC1	1.85µM*	0.104µM*	5.62µM*	u
Nc1cc(C(F)(F)F)cc([N+](=O)[O-])c1N	32.6%	13.0%	u	43.9
COc1ccc(CC(=O)NCCc2sc(-c3ccc(Cl)cc3)nc2C)cc1OC	x	x	x	-1.4
Cc1ccc(C(O)(CNCc2ccccc2)c2ccccc2)cc1 (configuration not stated)	u	u	-10.6%	-5.9
COc1ccc(Cn2ccc3nc(C)c(C(=O)Nc4ccc(OC)cc4OC)cc3c2=O)cc1	x	x	x	9.2
Cc1ccc(Cl)cc1N1CCN(C(=O)CN2C(=O)COc3ccc(S(=O)(=O)N4CCC(C)CC4)cc32)CC1	x	x	x	-5.2
CCOc1ccc(-c2cc3nc(C4CCN(C(=O)OC(C)(C)C)CC4)c(C(=O)O)cn3n2)cc1	u	0.465µM*	3.5%	-32.1
COc1ccc(OCc2cc(C(=O)NCCN3CCCc4ccccc43)no2)c(Cl)c1	-28.9%	u	11.2µM*	25.0
SMILES	Pf growth 96h	Pf growth 48h	HCV inh	HCMV inh
COc1cc(/C=C2\CC/C(=C\c3cc(OC)c(OC)c(OC)c3)C2=O)cc(OC)c1OC	2.08µM*	2.62µM*	12.6µM*	-5.7
Cc1ccc2c(c1)c1c(n2CC(O)Cn2c(C)nc3ccccc32)C(=O)CCC1 (configuration not stated)	1.8%	14.7µM*	-22.0%	8.5
CC(C(=O)c1ccc(-c2ccccc2)cc1)[n+]1cccc(NC(=O)c2ccccc2)c1 (configuration not stated)	-50.8%	u	-26.4%	-98.9*
COC(=O)c1c(NC(=O)C2COc3ccccc3O2)sc2c1CCN(C(C)=O)C2 (configuration not stated)	u	u	u	12.4
COc1ccccc1/C=C/CN1CCN(Cc2ccc(C)o2)C(CCO)C1 (configuration not stated)	u	u	-17.6%	27.1
COc1ccc2c(c1)-c1nc(/N=C/c3ccc(O)c(OC)c3)sc1CC2	u	0.6%	11.2µM*	x
Cc1cccc(C(CC(=O)O)n2cccc2)c1 (configuration not stated)	x	2.5%	2.7%	38.5
CCOc1ccc(C(=O)CSc2nc3cc(C(=O)NC4CCCC4)ccc3c(=O)n2CC2CCCO2)cc1 (configuration not stated)	x	x	x	6.0
CCOC(=O)C(C)NC(=O)Cn1ncc2c(=O)oc3ccc(C)cc3c21 (configuration not stated)	83.1%	u	12.4%	7.0
COc1cccc(Oc2cncnc2-c2ccc(OC)cc2O)c1	80.4%	5.22µM*	-21.3%	22.5
COc1ccccc1/C=N/NC(=O)C1=NNC(c2ccccc2)(c2ccccc2)C1	u	7.38µM*	u	x
Cc1nn(C)c(Cl)c1CN1CCC(CO)(CCOc2ccccc2)CC1	u	13.1%	-19.8%	-19.4
COc1ccc(-c2nc(CSCC(=O)NCc3ccc4c(c3)OCO4)c(C)o2)cc1	5.86µM*	x	6.7%	42.6
CN1CCN(S(=O)(=O)c2ccc(Sc3nnc(-c4cccs4)n3-c3ccccc3)nc2)CC1	u	7.38µM*	u	26.6
O=C(c1ccco1)c1cn(CC(=O)N2CCCCCC2)c2ccccc12	-26.7%	u	13.2%	-39.4
CCCN(CC(=O)Nc1ccccc1C)C(=O)C1CCN(S(=O)(=O)c2ccccc2C(F)(F)F)CC1	u	9.28µM*	u	-5.9
COc1cccc(-n2c(SCC(=O)N3CCOCC3)nc3c([nH]c4ccccc43)c2=O)c1	x	x	u	50.3
CC(CNC(=O)CCS(=O)(=O)c1ccc2c(c1)oc(=O)n2C)c1ccccc1 (configuration not stated)	9.28µM*	u	-3.5%	-0.2
Cc1cccc(C)c1NC(=O)CC12CCCN1CCC2	6.01µM*	-9.2%	x	x
O=C1CN(C(=O)c2ccc(Br)o2)C(c2ccccc2)c2cc(Br)ccc2N1 (configuration not stated)	5.86µM*	x	u	68.3
CC(=O)c1cccc(NC(=O)c2cc(C)nc3c2c(C)nn3-c2cccc(Cl)c2C)c1	x	x	x	-14.3
CCOc1ccc(S(=O)(=O)n2ccnc2C)cc1	11.7µM*	-6.9%	x	x
Cc1ccc2onc(CNC(=O)N3CCN(c4cc(Cl)ccc4C)CC3)c2c1	x	x	x	-4.4
CC(=O)Nc1ccc(NC(=O)COc2ccc(Br)cc2C)cc1	-11.1%	15.0%	-6.7%	-17.2
Cc1nc(-c2cccnc2)sc1CCNS(=O)(=O)c1ccc(F)cc1	x	x	x	-13.4
SMILES	Pf growth 96h	Pf growth 48h	HCV inh	HCMV inh
COc1ccc(CNC(=O)CN2C(=O)CSc3ccc(S(=O)(=O)N(C)C)cc32)cc1	x	x	x	3.9
CC(C)CC(=NNC(=O)c1ccncc1)c1cc(Cl)ccc1O	x	x	2.51µM*	-97.2*
S=C(NCCc1ccccn1)Nc1ccccc1Cl	-19.8%	16.7%	-2.4%	42.5
CNC(=S)N1CCN(c2c(F)cc3c(=O)c(C(=O)O)cn(C4CC4)c3c2OC)CC1C (configuration not stated)	13.1µM*	x	30.1%	-22.3
Cc1ccc2c(c1)C(=O)OC(C(=O)Nc1ncc(Cc3ccc(C(C)C)cc3)s1)C2 (configuration not stated)	x	x	x	13.0
CCOC(=O)CSc1nc2ccc(N3CCOCC3)cc2c(=O)n1Cc1ccccc1	u	x	2.82µM*	-5.6
